Assay outcomes: PubChem, several laboratories
In the library only some 2.5% were active in any assay of this set; here they are far more common.
AI-2 QS modul = Vibrio harveyi AI-2 quorum sensing modulation; Vibrio harveyi JMH597 AI-2 luminescence/OD600 ratio, 9 h; stronger effect = lower value; strain lacks LuxN and CqsS sensors; 0 = neutral-control median; 300,000 tested, 0.4% active; activity change, % at 7.5 µM; AID 2094; in the data active = activity change below about -75%, passing the limit was not always enough;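 note: luminescence divided by OD600 gain over 9 h not by final OD600 alone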
Efflux pump mplx = antifungal efflux pump inhibition, Nile Red retention; S. cerevisiae Candida pump triplex; inhibition, % at 10 µM; 330,000 tested, 0.44% active;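 active = plate passing quality check with inhibition over a set limit, or well fluorescence over plate mean plus 4 SD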;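 note: Nile Red retained in pooled yeast measured as flow cytometry median fluorescence; 0% = buffer negative control and 100% = Enniatin B positive control; higher means more Nile Red kept so more efflux inhibition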
SUMO Mot1 rescue = inhibitors of SUMOylation pathway: yeast Mot1-301 growth rescue. S. cerevisiae Mot1-301 growth rescue, ATP luminescence, 38.5C; percent above DMSO median, 100 means doubled. growth rescue, % at 18.8 µM. 320,000 tested, 1% active;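 active = every valid replicate shows activation above 250% relative to neutral control wells; inactive = the rest, any valid replicate at or below 250%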;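 note: OY570 slx delta 5 strain wells were the positive control but not used for scaling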
V-ATPase pH = alters yeast V-ATPase proton transport; S. cerevisiae, pHLuorin cytosolic pH fluorescence; response, % at 10 µM; 350,000 tested, 0.37% active; AID 504577; in the data active = response mostly above about 7.3%, no sharp cut-off; inactive = mostly below about 5.4%; note: actives read high
ATG4B inhibitor = blocks human ATG4B protease cleavage of LC3 substrate. inhibition, % at 8.33 µM. AID 504462. 340,000 tested, 0.51% active. Q9Y4P1. ATG4B cleavage of LC3-PLA2, NBD-HPC fluorescence, 1 h; in the data active = inhibition above about 40%
Target sequence (Q9Y4P1 whole entry, looked up): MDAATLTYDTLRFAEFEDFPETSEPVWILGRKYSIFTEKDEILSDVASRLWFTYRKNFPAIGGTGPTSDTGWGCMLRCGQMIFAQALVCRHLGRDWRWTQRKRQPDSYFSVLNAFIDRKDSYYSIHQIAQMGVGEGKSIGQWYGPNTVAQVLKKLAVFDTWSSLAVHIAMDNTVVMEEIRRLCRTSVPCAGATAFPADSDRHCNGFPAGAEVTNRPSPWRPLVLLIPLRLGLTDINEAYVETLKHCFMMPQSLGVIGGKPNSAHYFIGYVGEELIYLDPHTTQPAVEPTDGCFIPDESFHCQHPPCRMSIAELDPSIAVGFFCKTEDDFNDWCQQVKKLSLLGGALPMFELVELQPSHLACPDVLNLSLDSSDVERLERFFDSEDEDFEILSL
Yeast cmpd fluor = compound fluorescence in yeast efflux pump counter-screen; shares compounds with Efflux pump mplx; fluorescence ratio to DMSO, % at 10 µM; 1,700 tested, 4% active; S. cerevisiae AD/pABC3, flow cytometry;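 active = fluorescence ratio to DMSO above its plate's cutoff, the plate mean ratio plus 5 SD, cut at about 210% in these data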;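 note: unstained yeast with no Nile Red so the signal is compound autofluorescence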
Mdr1 pump inh = blocks the Candida albicans Mdr1 efflux pump in yeast. shares compounds with Efflux pump mplx. S. cerevisiae AD/CaMDR1, Nile Red efflux, flow cytometry. inhibition, % at 10 µM. 1,700 tested, 1% active. AID 588518; in the data active = inhibition above about 26%;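 note: 0% = DMSO vehicle and 100% = reference inhibitor; higher means more Nile Red retained so more efflux inhibition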
Cdr2 pump inh = blocks the Candida albicans Cdr2 efflux pump in yeast | S. cerevisiae AD/CaCDR2, Nile Red retention, flow cytometry | Nile Red retention ratio vs DMSO, % at 10 µM | 1,700 tested, 4% active | shares compounds with Efflux pump mplx; in the data active = Nile Red retention ratio vs DMSO above about 190%;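 note: higher ratio means more blocking of Cdr2 efflux of the dye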
CaCdr1 efflux inh = inhibitors of Candida albicans Cdr1 efflux pump; shares compounds with Efflux pump mplx; S. cerevisiae AD/CaCDR1, Nile Red efflux, flow cytometry; inhibition, % at 10 µM; 1,700 tested, 1% active;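 active = inhibition above the screen-wide mean plus twice its standard deviation, cut at about 32% in these data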
The depositor's hits bear a star; x = not tested or not shown; + = active, no number.

SMILES	AI-2 QS modul	Efflux pump mplx	SUMO Mot1 rescue	V-ATPase pH	ATG4B inhibitor	Yeast cmpd fluor	Mdr1 pump inh	Cdr2 pump inh	CaCdr1 efflux inh
O=C(Nc1cccc(F)c1)c1ccccc1	-1	0	7	3	-10	x	x	x	x
CCCSc1cc(N2CCCC2)nc(-c2ccccc2)n1	9	0	-15	-1	10	+	1	127	0
CNC(=O)COC(=O)c1ccccc1NC(=O)c1ccco1	13	1.2*	-11	4	-5	99	0	95	0
Oc1c(N=NC(=S)Nc2ccccc2F)c2ccccc2n1Cc1ccccc1Cl	25	0	-16	-2	-7	x	x	x	x
CCC(=O)N1CCN(c2ccc(NC(=O)c3ccc4c(c3)OCCO4)cc2)CC1	5	0	x	2	-27	x	x	x	x
CCCc1nccn1S(=O)(=O)c1cc(OC)ccc1OC	9	0	x	0	3	x	x	x	x
CC(C)(C)CN1C(N)=NC[C@@H]1Cc1ccc(O)cc1	17	0	-11	1	3	104	0	112	0
BrC(=C\c1ccccc1)/C=N/Nc1nc2ccccc2[nH]1	17	2.5*	28	-3	1	94	0	104	0
CCCCN1CNC(=S)N(CCc2ccc(OCC)c(OCC)c2)C1	19	0	-32	2	1	x	x	x	x
COc1cc(Nc2nc3c(N)cc(C(F)(F)F)cc3nc2-c2ccccc2)cc(OC)c1OC	x	x	x	4	-6	x	x	x	x
S=C(Nc1ccc(Cl)cc1Cl)N1CCCCC1	12	16*	13	2	2	98	0	112	0
CC(C)(C)Nc1nc(Cl)nc(Nc2ccccc2)n1	0	0	-9	-1	-3	x	x	x	x
CCn1c(C(=O)N2CCCC(C(=O)NCCc3ccc(C)cc3)C2)cc2sccc21 (configuration not stated)	x	1.0*	7	-1	-1	103	0	94	0
CCC(C(=O)Nc1cc(F)ccc1F)n1nc(C)c2c(C)n(-c3ccc(C)cc3)nc2c1=O (configuration not stated)	25	5.0*	-12	0	6	83	0	98	0
Cc1ccc(C(=O)OCC(=O)NC2CCCC2)cc1	17	0	0	0	-4	x	x	x	x
Cc1ccc(Nc2c(-c3ccc(N4CCOCC4)cc3)nc3ncccn23)cc1	23	0.9*	-27	-2	-2	108	0	106	0
O=C(OCC(=O)N1CCN(c2ccc(F)cc2)CC1)c1cnc2ccccc2n1	x	0	-12	-2	-6	x	x	x	x
COc1cc2c(=O)n(Cc3ccco3)c(=O)n(CC(=O)c3ccc(Br)cc3)c2cc1OC	24	0	-14	8	6	x	x	x	x
CNS(=O)(=O)c1cccc(C(=O)OCc2csc(-c3ccccc3)n2)c1	-2	0	-3	2	1	x	x	x	x
O=C(NC1CCCCC1)c1cc2ccccc2cc1O	26	1.1*	11	0	5	99	0	108	0
O=S(=O)(Nc1cccc2c1CCCC2)c1cccc(C(F)(F)F)c1	14	0	-19	2	26	x	x	x	x
CC(=O)c1ccc(NC(=O)NC2CCCc3ccccc32)cc1 (configuration not stated)	15	-5	-6	-3	40	x	x	x	x
CCOc1ccc(NC(=O)CCNS(=O)(=O)c2ccc3c(c2)c(=O)n(C)c(=O)n3C)cc1	23	6.7*	1	4	-2	114	0	98	0
O=C(CN1C(=O)/C(=C/c2ccco2)SC1=S)Nc1ccc(O)c(C(=O)O)c1	12	0	-12	0	31	x	x	x	x
O=C(/C=C/c1ccccc1Cl)NCCCn1ccnc1	2	0	-9	-1	-14	x	x	x	x
SMILES	AI-2 QS modul	Efflux pump mplx	SUMO Mot1 rescue	V-ATPase pH	ATG4B inhibitor	Yeast cmpd fluor	Mdr1 pump inh	Cdr2 pump inh	CaCdr1 efflux inh
Cc1ccc(OCC(=O)NNC(=O)CSc2ncc(C#N)c(N)n2)cc1	6	18*	-6	4	5	103	0	94	0
COC(=O)CCC(=O)OC1(C)C(=O)C2=CN(C(CO)CO)C(c3ccc(OC)cc3)=CC2=C(Br)C1=O (configuration not stated)	28	0	3	x	x	x	x	x	x
NS(=O)(=O)c1ccc(CNC(=O)/C=C/c2ccccc2[N+](=O)[O-])cc1	14	0	-1	-2	-9	x	x	x	x
O=C(N/N=C/c1cccc(F)c1)c1c(O)c2c([nH]c1=O)CCCC2	29	8.9*	-2	-1	6	84	0	100	0
Cc1ccc(CNC(=O)C(=O)NCC2OCCN2S(=O)(=O)c2ccc(Br)cc2)cc1 (configuration not stated)	27	1	6	3	0	109	0	112	0
CC(=O)Nc1ccc(S(=O)(=O)NC2CC(=O)N(c3ccc4c(c3)OCCO4)C2)cc1 (configuration not stated)	20	0	1	-2	-1	x	x	x	x
CCN(CC)S(=O)(=O)c1ccc(C)c(NC(=O)COC(=O)CN2C(=O)NC(C)(C)C2=O)c1	23	0	177	-6	-2	x	x	x	x
CN(C)c1ccc(/C=C/c2nc3ccccc3s2)cc1	-5	0.6*	-26	2	9	98	0	116	0
CC1CCCN(CCCNS(=O)(=O)c2ccc3c(c2)CCN3C(=O)C2CC2)C1 (configuration not stated)	24	1.4*	107	-1	-2	115	0	110	0
C[C@@]12C(=O)N(c3cccc(F)c3)C(=O)N1[C@@H]1c3ccccc3OC[C@@H]1[C@H]2c1ccccc1	x	0	26	1	-3	x	x	x	x
O=C(CSc1nnc(-c2ccco2)n1Cc1ccco1)NCc1cccs1	20	0	2	-1	-9	x	x	x	x
O=C(CN(Cc1ccccc1Cl)C(=O)CNS(=O)(=O)c1ccc(F)cc1)NCC1CCCO1 (configuration not stated)	12	0	-6	-4	-4	x	x	x	x
CCCOc1cc(N(CC)CC)ccc1/C=C(/C#N)c1nc2ccc(C)cc2[nH]1	37	0.7*	2	-4	-4	241*	0	127	0
CCN1CCN(Cc2c(O)ccc3c2O/C(=C\C=C\c2ccccc2OC)C3=O)CC1	11	24*	25	2	30	108	0	94	0
